PrP 5UTR inh – inhibition of PrP 5' UTR reporter expression; cell-based PrP 5' UTR mRNA reporter, plate reader; 0.35% of 340,000 active; inhibition, % (concentration not given with the values); in the data active = inhibition above about 52%; also: 0 = median of the neutral control wells
RecA intein inh – Mtb RecA intein splicing inhibitors, primary screen, biochemical, fluorescence, HTS; cell-free RecA intein splicing; 0.75% of 290,000 active; Protein RecA (Mycobacterium tuberculosis (strain ATCC 25618 / H37Rv)), P9WHJ3; AID 2221, 2009; inhibition, % (concentration not given with the values); in the data active = inhibition above about 30%;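 also: 0% = vehicle wells and 100% = reference inhibitor control wells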
Target sequence (P9WHJ3 whole entry, looked up): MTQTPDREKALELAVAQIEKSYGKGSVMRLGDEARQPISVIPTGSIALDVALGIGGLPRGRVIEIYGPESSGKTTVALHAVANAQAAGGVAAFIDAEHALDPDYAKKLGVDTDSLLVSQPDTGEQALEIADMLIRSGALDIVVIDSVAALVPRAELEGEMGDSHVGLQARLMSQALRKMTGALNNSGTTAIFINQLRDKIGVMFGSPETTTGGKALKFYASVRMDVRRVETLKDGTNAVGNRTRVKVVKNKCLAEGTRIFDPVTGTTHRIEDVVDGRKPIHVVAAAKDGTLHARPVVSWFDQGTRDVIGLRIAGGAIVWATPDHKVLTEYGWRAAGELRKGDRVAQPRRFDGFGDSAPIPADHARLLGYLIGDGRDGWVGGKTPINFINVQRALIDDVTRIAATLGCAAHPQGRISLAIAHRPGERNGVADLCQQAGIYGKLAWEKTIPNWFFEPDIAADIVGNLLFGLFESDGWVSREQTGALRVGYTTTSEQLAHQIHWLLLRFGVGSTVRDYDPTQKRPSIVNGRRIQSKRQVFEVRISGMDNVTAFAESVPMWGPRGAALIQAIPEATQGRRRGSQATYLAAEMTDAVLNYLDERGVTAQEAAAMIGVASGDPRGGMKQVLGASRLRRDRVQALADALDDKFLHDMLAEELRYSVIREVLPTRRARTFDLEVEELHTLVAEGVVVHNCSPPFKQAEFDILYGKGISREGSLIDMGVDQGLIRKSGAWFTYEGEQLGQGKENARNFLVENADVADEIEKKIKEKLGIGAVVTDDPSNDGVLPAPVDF
BJeLR viability – MLPCN primary cell-based screen for lethality selective to Ras in HRASV12 cells; BJeLR (HRASV12) viability, CellTiter-Glo ATP luminescence, 48 h; inhibition, % (no concentration beside the values); AID 1554, 2009; 0.17% of 300,000 active; in the data active = inhibition above about 50%
Rv3671c protease – Rv3671c serine protease inhibitors, primary screen, biochemical, fluorescence polarization, M. tuberculosis H37Rv. inhibition, % at 5.96 µM. P9WHR9. 0.048% of 320,000 active; in the data active = inhibition above about 38%;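 also: extracellular domain of Rv3671c used as enzyme; 0% = enzyme with DMSO and 100% = no enzyme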
FadD28 binding – inhibitors of FadD28 bisubstrate probe binding, primary screen, biochemical, fluorescence polarization, single point; inhibition, % at 12.5 µM; Mycobacterium tuberculosis FadD28 fatty-acid-AMP ligase; 0.22% of 360,000 active; in the data active = inhibition above about 8.5%, passing the limit was not always enough
UGM FP inh – M. tuberculosis UGM enzyme inhibitors, primary screen, biochemical, fluorescence polarization, single point; UDP-galactopyranose mutase (Mycobacterium tuberculosis (strain ATCC 25618 / H37Rv)), …; purified UGM, fluorescence polarization probe displacement; inhibition, % at 10 µM; 0.06% of 320,000 active; in the data active = inhibition above about 10%, passing the limit was not always enough
* hit, by the source's call. An excerpt weighted towards active compounds, which were near 1.3% of everything screened.

O=c1[nH]c(=O)n([C@H]2C[C@H](O)[C@@H](CO)O2)cc1F was read as PrP 5UTR inh 35.3, RecA intein inh -1.6, BJeLR viability 92.6*, Rv3671c protease 4.8, FadD28 binding -4.6 and UGM FP inh -1.4.
Screening CCOC1=C/C(=C/c2c(N)n3oc(C)cc3nc2=O)C=CC1=O returned RecA intein inh 37.7*, Rv3671c protease 4.8 and UGM FP inh 2.9.
O=C1Nc2ccc(Br)cc2/C1=C/C(=O)c1ccc2c(c1)OCO2 was read as PrP 5UTR inh -16.8, RecA intein inh 49.2*, BJeLR viability 22.9, Rv3671c protease -0.8, FadD28 binding -4.3 and UGM FP inh 0.7.
`Cc1nc(N)nc(N)c1/C=C/C(C)(C)c1ccc(Cl)cc1` gave PrP 5UTR inh 50.4, RecA intein inh 7.9, BJeLR viability 68.6* and FadD28 binding -1.8.
For CCN(C(=O)c1cc2cc(OC)ccc2oc1=O)c1cccc(C)c1 the results were PrP 5UTR inh -23.2, RecA intein inh -2.3, BJeLR viability -1.5, Rv3671c protease 7.1, FadD28 binding -3.8 and UGM FP inh -1.2.
COc1ccc(-c2nnn(CC(=O)c3c[nH]c4ccccc34)n2)cc1OC was read as PrP 5UTR inh -13.7, RecA intein inh -2.6, BJeLR viability 4.0, Rv3671c protease -21.2, FadD28 binding 14.6* and UGM FP inh 2.9.
Screening CN(C)c1ccc(/C=C2\C(=O)NC(=O)N(CCc3ccc(F)cc3)C2=O)cc1 returned PrP 5UTR inh -5.7, RecA intein inh 5.5, BJeLR viability -1.7, Rv3671c protease -30.9, FadD28 binding 24.6* and UGM FP inh -1.2.
For COc1cc(/C=C(\C#N)C(=O)NCCc2ccccc2)cc(OC)c1O the results were PrP 5UTR inh -11.3, RecA intein inh 15.9, BJeLR viability -4.1, Rv3671c protease -2.3, FadD28 binding -2.4 and UGM FP inh -9.2.
CNC(=O)c1ccc(CN(C)C(=O)c2cccc(S(=O)(=O)N3CCc4ccccc4C3)c2)cc1 was read as FadD28 binding -2.4.
For CN1/C(=C\C=C(C#N)C#N)C(C)(C)c2ccccc21 the results were PrP 5UTR inh 7.0, RecA intein inh -7.4, BJeLR viability -6.0, Rv3671c protease 1.5, FadD28 binding -1.6 and UGM FP inh 71.5*.
For CCc1noc(C)c1C(=O)NNC(=O)COc1ccc(C)cc1 the results were PrP 5UTR inh -6.9, BJeLR viability 7.1, Rv3671c protease 5.0, FadD28 binding 20.2* and UGM FP inh 1.4.
`COc1ccccc1C(O)c1ncc(-c2ccccc2C)[nH]1` (configuration not stated) gave FadD28 binding -2.4.
O=C(N/N=C/c1cccnc1)c1ccc(NC(=O)C(c2ccccc2)c2ccccc2)cc1 was read as PrP 5UTR inh 4.4, RecA intein inh -4.1, BJeLR viability 106.2*, Rv3671c protease -22.7, FadD28 binding -7.2 and UGM FP inh -2.5.
Screening COc1ccccc1Nc1ccc2c(O)cc(S(=O)(=O)O)cc2c1 returned PrP 5UTR inh 8.5 and FadD28 binding 69.7*.
For COCC(C)n1c(C)cc(C(=O)COC(=O)c2cnc(Cl)c(Cl)c2)c1C (configuration not stated) the results were PrP 5UTR inh -4.3, Rv3671c protease 5.2, FadD28 binding -1.0 and UGM FP inh 3.2.
For COc1ccc(C(=O)N2CCOC2CNC(=O)C(=O)NCc2ccccn2)cc1 (configuration not stated) the results were FadD28 binding -4.3.
Screening COc1cc(C(=O)N/N=C(\c2ccccc2)c2ccccn2)cc(OC)c1OC returned PrP 5UTR inh 38.2, RecA intein inh 2.8, BJeLR viability 4.4, Rv3671c protease 0.8, FadD28 binding -0.9 and UGM FP inh 1.0.
For COc1ccc(C(C)C)cc1-c1cncc(NC(C)=O)n1 the results were FadD28 binding -0.9.
O=C(C1=C(c2ccccc2)C(=O)c2ccccc2C1=O)c1ccccc1 was read as PrP 5UTR inh -17.9, RecA intein inh 35.6*, BJeLR viability 31.6 and FadD28 binding -1.4.
Cc1ccccc1Nc1nc(-c2sc(NC(=O)c3ccc([N+](=O)[O-])cc3)nc2C)cs1 was read as RecA intein inh 2.4, BJeLR viability 0.3, Rv3671c protease 0.0 and UGM FP inh -0.2.
Oc1[nH]c(N=C2N=c3ccccc3=N2)c2ccccc12 was read as PrP 5UTR inh -70.8, RecA intein inh 16.2, BJeLR viability 53.5*, Rv3671c protease -6.9, FadD28 binding -0.7 and UGM FP inh -1.2.
`CC1=C(C(=O)O)CC(S(=O)(=O)O)C1(C)C` (configuration not stated) gave PrP 5UTR inh -8.2 and FadD28 binding -2.4.
CCn1c2ccccc2c2cc(Nc3cc(C)nc4ncnn34)ccc21 was read as PrP 5UTR inh 67.7*, RecA intein inh 7.8, BJeLR viability 34.8, Rv3671c protease -1.4, FadD28 binding 0.9 and UGM FP inh -2.1.
O=C1C=C(c2ccccc2)C(c2ccccc2)C1O (configuration not stated) was read as PrP 5UTR inh -8.9 and FadD28 binding -2.8.
Nc1cc(Cl)nc(N/N=C/c2c(O)ccc3ccccc23)n1 was read as PrP 5UTR inh -85.5, RecA intein inh 5.7, BJeLR viability -7.5, Rv3671c protease 25.5, FadD28 binding 0.5 and UGM FP inh -0.4.
`C#CCOCCOCCOCCNc1nc(N2CCN(C(=O)CCCCCCCCCCNC(=O)[C@H]([C@@H](C)CC)n3cc(CCCCN=C(N)N)nn3)CC2)nc(N2CCN(C(=O)CCCCCCCCCCNC(=O)[C@@H]([C@H](C)O)n3cc(C)nn3)CC2)n1` gave PrP 5UTR inh -49.4, Rv3671c protease -26.4, FadD28 binding 15.0* and UGM FP inh 0.4.
For CCOC(=O)c1c(NC(=O)/C=C/C(=O)O)sc(C)c1-c1ccc(C(C)(C)C)cc1 the results were PrP 5UTR inh -19.9, BJeLR viability 4.1, Rv3671c protease -22.5, FadD28 binding -5.1 and UGM FP inh -2.6.
COc1cc([N+](=O)[O-])cc(/C=C2/SC(=S)N(Cc3ccccc3)C2=O)c1O was read as PrP 5UTR inh 0.1, RecA intein inh 9.4, BJeLR viability -0.3, Rv3671c protease -147.8, FadD28 binding 47.3* and UGM FP inh -7.0.
Screening Cc1cc(F)ccc1S(=O)(=O)N(C(=O)c1ccncc1)c1ccc(OC(=O)c2ccncc2)cc1 returned PrP 5UTR inh -15.5, RecA intein inh 30.5*, BJeLR viability -7.7, Rv3671c protease 1.4, FadD28 binding -3.3 and UGM FP inh -0.5.
Screening CCOC(=O)CN1C(=O)S/C(=C\c2ccc(-c3ccc(C(=O)O)c(Cl)c3)o2)C1=O returned PrP 5UTR inh -17.8, RecA intein inh -77.6, BJeLR viability 2.2, Rv3671c protease -1.4, FadD28 binding -0.5 and UGM FP inh 2.1.
